Assay in all cases: NCI-60 one-dose screen, 48 h (100 = growth as untreated, 0 = no growth, -100 = all killed)
Conditions in all cases: 10 µM unless noted

Assay [1] relates to BT-549 breast.
The test system of assay [2] is MDA-MB-435 melanoma.
The subject of assay [3] is HCT-116 colon.
For assay [4], the system named is HCC-2998 colon.
Assay [5] has as its system KM12 colon.
For assay [6], the system named is MCF7 breast.

Structures are written as SMILES. The panel holds about 83,000 compounds, 20% with a hit somewhere; the sample as a whole holds those more often.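 Each cell line was grown in a 96-well plate and treated with one concentration of compound for 48 hours. Values below 10 were considered active.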 Unmarked numbers belong to inactive results. Activity calls are given as the source filed them.

For `Clc1ccc2c(NCCCn3ccnc3)c3oc4ccc(Cl)cc4c3nc2c1`, the growth in assay [1] was 88.1%; in assay [2], 86.2%; in assay [3], 81%; in assay [4], 79%; in assay [5] it was 87.6%.

On to `Clc1ccc2c(NCCCN3CCOCC3)c3oc4ccc(Cl)cc4c3nc2c1`, for which the growth in assay [1] is 81.3%; in assay [2], 69.6%; in assay [6], 22.2%; in assay [3] it was 23.4%; in assay [4], 10%; in assay [5], 48.4%.

In the case of `COc1ccc([C@@H]2c3[nH]c4ccccc4c3CC3C(=O)N(C4CCN(Cc5c(F)cccc5F)CC4)CC(=O)N32)c(OC)c1` (some centres undefined), the growth in assay [1] is 30.4% [5.26 µM]; in assay [2] it was 60% [5.26 µM]; in assay [6] it was 42.4% [5.26 µM]; in assay [3], -15.2% [5.26 µM] (active); in assay [5] it was 58.1% [5.26 µM].

Consider `O=C(CCCN1C(=O)/C(=C/c2ccccc2F)SC1=S)N1CCOCC1`, for which the growth in assay [1] is 114%; in assay [2] it was 82.7%; in assay [6], 56.9%; in assay [3], 88.7%; in assay [4], 119%; in assay [5] it was 85.4%.

With `O=C(c1ccc(Cl)cc1)C1[C@H](c2ccc(Cl)cc2)[C@@H](c2ccccc2)NC12C(=O)Nc1ccc(Br)cc12` (some centres undefined), the growth is 61.4% in assay [1]; 34.8% in assay [2]; 15.8% in assay [6]; 13.2% in assay [3]; 13.3% in assay [4]; 15.3% in assay [5].

For the compound `CN(C)CCCNc1c2ccccc2nc2c1oc1ccc(Cl)cc12`, the growth in assay [1] is 57.9%; in assay [2], 33.5%; in assay [6] it was -25.7% (active); in assay [3], 22.5%; in assay [4] it was -43.7% (active); in assay [5], 25.5%.

Regarding `COc1ccc(C(=O)/C=C/c2ccc(Oc3nc(NCCO)nc(N4CCOCC4)n3)c(OC)c2)cc1`, the growth in assay [1] was 90.9%; in assay [2] it was 44.5%; in assay [6], 12.7%; in assay [3] it was 10.6%; in assay [4] it was 99.8%; in assay [5], 28.9%.

For the compound `COc1ccc(/C=N/NC(=O)c2[nH]c3ccc(Br)cc3c2-c2ccccc2)s1`, the growth in assay [1] is -15.9% (active); in assay [2] it was -21.4% (active); in assay [6], 6.97% (active); in assay [3], -19.9% (active); in assay [4], 26.8%; in assay [5], 3.72% (active).

Turning to `Cc1ccc(/C=C/c2nn3c(-c4ccco4)nnc3s2)cc1C`, the growth was 107% in assay [1]; 99.4% in assay [2]; 82.1% in assay [6]; 109% in assay [3]; 108% in assay [4]; 110% in assay [5].

Regarding `COc1cc(/C=C/C(=O)c2ccc(C(F)(F)F)cc2)ccc1Oc1nc(NCCO)nc(N2CCOCC2)n1`, the growth in assay [1] was 92.9%; in assay [2] it was 78.9%; in assay [6], 17%; in assay [3], -18.5% (active); in assay [4] it was 104%; in assay [5], 62.4%.

For the compound `CN(C)CCCNc1c2ccc(Cl)cc2nc2c1oc1ccccc12`, the growth was 53.4% in assay [1]; -40.6% (active) in assay [2]; -21.7% (active) in assay [6]; -19.8% (active) in assay [3]; -70.8% (active) in assay [4]; 1.73% (active) in assay [5].

Regarding `COc1cc2nc(-c3ccc(Cl)cc3)cc(OCCCNCC3CCCO3)c2cc1OC` (centres undefined), the growth was 87.7% in assay [1]; 12.4% in assay [2]; 36% in assay [6]; 25.1% in assay [3]; 70.6% in assay [4]; 39.8% in assay [5].

Regarding `OC1CCN(CCCOc2c3ccccc3nc3c2oc2ccccc23)CC1`, the growth in assay [1] is 7.19% (active); in assay [2], -10.5% (active); in assay [6], 0.978% (active); in assay [3] it was 3.79% (active); in assay [4], -12.4% (active); in assay [5], 5.22% (active).

Turning to `CO/N=C1\CCc2c(sc(NC(=O)c3cccc(C(F)(F)F)c3)c2C(N)=O)C1`, the growth in assay [1] is 49.4%; in assay [2] it was 49.1%; in assay [6], 45.9%; in assay [3], 5% (active); in assay [5], 56%.

For `N#Cc1c(-c2ccc(F)cc2)nc2c(C#N)c(Nc3ccccc3)nn2c1N`, the growth in assay [1] was 109%; in assay [2], 95.5%; in assay [6], 91.7%; in assay [3], 105%; in assay [4] it was 109%; in assay [5] it was 97.9%.

On to `COc1cc(OC)c(S(=O)(=O)NNC(=O)c2ccncc2)cc1C(=O)/C=C/c1ccc(C)cc1`, for which the growth in assay [1] is 6.18% (active); in assay [2], 83.2%; in assay [6], 26.7%; in assay [3], 9.81% (active); in assay [4] it was 91.6%; in assay [5] it was 54.8%.

As to `Clc1ccc2oc3c(OCCCn4ccnc4)c4ccccc4nc3c2c1`, the growth in assay [1] is 95.7%; in assay [2], 64.6%; in assay [6] it was 63.2%; in assay [3], 28.9%; in assay [4], 72.1%; in assay [5], 55.8%.

Consider `Nc1c(C(=O)Nc2ccc(Cl)cc2)sc2nc(-c3cnccn3)cc(-c3cccs3)c12`, for which the growth in assay [1] was 65.3%; in assay [2], 77.5%; in assay [6], 55.3%; in assay [3], 41.6%; in assay [4] it was 104%; in assay [5], 80.2%.

On to `COc1cccc(N2CCN(c3ncnc4c3[nH]c3ccc(F)cc34)C[C@@H]2C)c1`, for which the growth in assay [1] is -97% (active); in assay [2], -75.4% (active); in assay [6], 0.969% (active); in assay [3], -35.9% (active); in assay [4], 16.7%; in assay [5], -71% (active).

In the case of `CCCC(=O)NC(c1cccnc1)c1cc(C)c2cccnc2c1O` (centres undefined), the growth in assay [1] is 69.5%; in assay [2], 59.7%; in assay [6], 10.6%; in assay [3], 8.73% (active); in assay [4] it was 64.1%; in assay [5], 38.4%.

Take `Fc1ccc(-c2nc(C(Cl)Cl)nc3cc(-c4ccccc4)nn23)cc1`: the growth in assay [1] was 52.3%; in assay [2] it was 3.93% (active); in assay [6] it was 21.5%; in assay [3], 5.36% (active); in assay [4], -34.7% (active); in assay [5] it was -12% (active).

As for `O=C1c2c(c3c4cc(Br)ccc4[nH]c3c3ccc4ccccc4c23)C(=O)N1CCO`, the growth is 105% in assay [1], 94.8% in assay [2], 84.2% in assay [3] and 103% in assay [4].

For the compound `CCCCN1C(=O)/C(=c2\sc3n(c2=O)C2C(NN=3)N(CC)C(=O)N2CC)c2cc(Cl)ccc21` (centres undefined), the growth in assay [1] is 85%; in assay [2] it was 6.07% (active); in assay [6], 27.5%; in assay [3], 56.7%; in assay [4], 101%; in assay [5] it was 55.8%.

With `COc1ccc(/C=C/C(=O)c2ccc(NC(=O)CSc3nnc(-c4ccc5nc(-c6ccc(Cl)cc6)[nH]c5c4)o3)cc2)cc1`, the growth was 85% in assay [1]; 98.1% in assay [2]; 79.7% in assay [6]; 93.4% in assay [3]; 118% in assay [4]; 99.7% in assay [5].

For the compound `COc1cc(-c2ccc3ncnc(NC(C)c4ccccc4)c3c2)cnc1OC` (centres undefined), the growth in assay [1] is 32.6%; in assay [2], 69.6%; in assay [6] it was 23.7%; in assay [3] it was 76.8%; in assay [4], 69.8%; in assay [5], 75.3%.

For `C#Cc1nc(C2=C(C)C(O)CC2)cs1` (centres undefined), the growth is 119% in assay [1]; 105% in assay [2]; 85.1% in assay [6]; 111% in assay [3]; 115% in assay [4]; 63.9% in assay [5].

On to `NS(=O)(=O)c1cccc(Nc2nc(SCC(=O)c3ccc(Cl)cc3)nc3ccccc23)c1`, for which the growth in assay [1] is 26.1%; in assay [2], 77.6%; in assay [6], 65.6%; in assay [3], 76.4%; in assay [4], 112%; in assay [5] it was 71.7%.

Turning to `O=C(Nc1nc2ccc(O)cc2s1)c1cccc(C(F)(F)F)c1`, the growth in assay [1] is 84.4%; in assay [2] it was 44.7%; in assay [6], 73.7%; in assay [3] it was 57.6%; in assay [5], 42.7%.

With `Clc1ccc2c(OCCCN3CCOCC3)c3oc4ccccc4c3nc2c1`, the growth in assay [1] was 80.1%; in assay [2], 33.2%; in assay [6] it was 10.4%; in assay [3] it was 17.7%; in assay [4] it was 46%; in assay [5], 33.1%.

Turning to `NC(=O)c1c(NC(=O)c2ccc(C3CCCCC3)cc2)sc2c1CCC(=O)C2`, the growth in assay [1] was -2.9% (active); in assay [2], 11.9%; in assay [6], 10.9%; in assay [3], 7.94% (active); in assay [5], 15.8%.

Regarding `O=C(CSc1nc2sc3c(c2c(=O)n1-c1ccc(Cl)cc1)CCCC3)NNC(=O)Nc1cccc(C(F)(F)F)c1`, the growth is 54% in assay [1]; 24.5% in assay [2]; 16.7% in assay [6]; 5.54% (active) in assay [3]; 38.9% in assay [4]; 11% in assay [5].

`CC(=O)Oc1ccccc1C(=O)Nc1ccc(C(=O)/C=C/c2cccs2)cc1`: the growth in assay [1] was 99.2%; in assay [2], 97.8%; in assay [6], 93%; in assay [3], 108%; in assay [4] it was 109%; in assay [5], 102%.

Consider `COc1ccc(-c2nc3ccc(-c4nnc(SCC(=O)Nc5ccc(C(=O)/C=C/c6ccccc6)cc5)o4)cc3[nH]2)cc1OC`, for which the growth in assay [1] is 94.1%; in assay [2], 106%; in assay [6] it was 78.3%; in assay [3], 89.7%; in assay [4], 123%; in assay [5], 99%.

On to `C#Cc1nc(C2=C(C)C(=O)/C(=N/OC(C)=O)C2)cs1`, for which the growth in assay [1] is 95%; in assay [2], 94.8%; in assay [6], 68.4%; in assay [3] it was 78.4%; in assay [4], 117%; in assay [5] it was 46.8%.

On to `O=C(CN1CCOCC1)NNc1ncnc2ccccc12`, for which the growth is 100% in assay [1]; 91.7% in assay [2]; 81.7% in assay [3]; 114% in assay [4]; 97.1% in assay [5].

Consider `C=CCn1c(SCC(=O)c2ccc(Br)cc2)nnc1-c1c[nH]c2ccccc12`, for which the growth was 106% in assay [1]; 108% in assay [2]; 97.9% in assay [6]; 93.5% in assay [3]; 104% in assay [4]; 102% in assay [5].

Turning to `Cc1nc(-c2cc3ccccc3oc2=O)ccc1C(=O)/C=C/c1ccc(Cl)c(Cl)c1`, the growth was 108% in assay [1]; 103% in assay [2]; 86.3% in assay [6]; 103% in assay [3]; 107% in assay [4]; 103% in assay [5].

Regarding `CC(C)(C)Nc1nc2c(OCCc3ccccc3)cccn2c1-c1ccccc1Cl`, the growth is 24% in assay [1]; 7.76% (active) in assay [2]; 2.39% (active) in assay [3]; -0.61% (active) in assay [4]; 4.49% (active) in assay [5].

The values are drawn from PubChem BioAssay (NCI).
